Records with an inconclusive call do not appear. The source made the active and inactive calls. The call rests on the fitted dose curve; in most records, active means well fitted activation curve with a large enough effect in the signal ratio in the repeat runs (not every such curve was filed as active); inconclusive means weak or mixed curves, or effect the other way; inactive means flat fitted curve, though single readings scatter; the % refers to the signal ratio.
Experiment: qHTS assay to identify small molecule agonists of the endoplasmic reticulum stress response signaling pathway (AID 1159516)
Details: ESRE-bla HeLa, ER stress beta-lactamase reporter, 5 h; series mostly up to 61 µM; activation: at the top concentration
Excerpt: National Center for Advancing Translational Sciences [NCATS]
NIH Chemical Genomics Center [NCGC]
U.S. Environmental Protection Agency [EPA]
National Institutes of Environmental Health Sciences [NIEHS]
National Toxicology Program [NTP]
U.S. Food and Drug Administration [FDA]
Endoplasmic Reticulum (ER) plays an important role in cellular signaling, protein folding/maturation, stress response, lipid biosynthesis, calcium storage and release etc. Under stress conditions, proteins in ER misfold or unfold, and leading to the expression of ER stress responsive genes. ER stress has been associated with a variety of pathophysiological conditions such as cancer, inflammation, neurodegenerative diseases, diabetes, ischemic heart disease etc. To identify the compounds that induce ER stress response, an ER stress reporter cell line, CellSensor ESRE-bla HeLa (Life Technologies, Carlsbad, CA) containing a beta-lactamase reporter gene under control of the Endoplasmic reticulum Stress Response Element (ESRE) was used to screen Tox21 10K compound library.
Tox21 Assay Protocol Summary:
ESRE-bla HeLa cells were dispensed at 1,500 cells/6 uL of assay medium per well into black wall/clear-bottom 1536-well plates using a Multidrop Combi (ThermoFisher Scientific, Waltham, MA) dispenser. After the assay plates were incubated at 37 C and 5% CO2 for an overnight, 23 nL of compounds dissolved in DMSO, positive controls or DMSO only was transferred to the assay plate by a Pintool station (Kalypsys, San Diego, CA). The assay plates were incubated at 37 C and 5% CO2 for 5 hr. One uL of LiveBLAzer B/G FRET substrate (Life Technologies) was added using a Flying Reagent Dispenser (Aurora Discovery, San Diego, CA) and the plates were incubated at room temperature for 2 hr. Fluorescence intensity (405 nm excitation, 460 nm and 530 nm emissions) was measured using an Envision plate reader (PerkinElmer, Shelton, CT).
On the % scale 0 is the no-effect control and ±100 the full control effect.

Row | Compound | activation
1 | CCCOC(=O)C(C)O (stereo not given) | -14.7% [at 78.8 µM] (inactive)
2 | C=C(C)C(=O)OCCNC(C)(C)C | -0.138% (inactive)
3 | CC(=O)OC(C)OC(=O)C(C)c1ccc(-c2ccccc2)c(F)c1 (stereo not given) | -1.57% (inactive)
4 | CC(=O)Nc1ccc(S(=O)(=O)Cl)cc1 | -0.616% (inactive)
5 | CCCCCOC(=O)CCC | -2.69% (inactive)
6 | CCCCCCCCCC(C)=O | -0.179% [at 78.8 µM] (inactive)
7 | CC(C)(C)NC(N)=O | 3.52% (inactive)
8 | CCCOC(OCCC)OCCC | -0.265% (inactive)
9 | CC1=CCC(C(C)C)=CC1 | 1.43% (inactive)
10 | CC(C)=CCOC(=O)c1ccccc1 | 4.87% (inactive)
11 | CCC(C)(CCC(C)C)C(=O)O (stereo not given) | 0.744% (inactive)
12 | O=C(O)c1cc(Cl)cc([N+](=O)[O-])c1Cl | 0.703% (inactive)
13 | CCCC(=O)C(C)=O | 1.64% (inactive)
14 | CCCCCCCCOS(=O)(=O)O | 0.165% (inactive)
15 | CCCC/C=C\CCCCCCCCCC=O | 2.01% (inactive)
16 | CC1=C(C(=O)O)N2C(=O)[C@@H](NC(=O)[C@H](N)c3ccc(O)cc3)[C@H]2SC1 | 1.83% (inactive)
17 | C=C(C)C(=O)OCc1ccccc1 | 0.11% (inactive)
18 | C[Si](C)=O | -1.7% [at 6.95 µM] (inactive)
19 | COCCc1ccc(OCC2CO2)cc1 (stereo not given) | -1.34% (inactive)
20 | COc1ccc(Br)c(C)c1 | -2.44% [at 78.8 µM] (inactive)

Row | Compound | activation
21 | Cc1cccc(C)c1NC(=O)c1ccccc1C(=O)O | 2.77% (inactive)
22 | BrCc1cccc(Oc2ccccc2)c1 | -0.742% (inactive)
23 | C[C@H](CCC(=O)O)[C@H]1CC[C@H]2[C@@H]3C(=O)C[C@@H]4CC(=O)CC[C@]4(C)[C@H]3CC(=O)[C@]12C | 0.0819% (inactive)
24 | CCCC/C=C/C=C\C=O | -3.45% (inactive)
25 | CC(C)CCCC(C)(C)O | -0.978% (inactive)
26 | Cc1ccccc1C(=O)Nc1ccc(C(=O)N2CCCC(N(C)C)c3ccccc32)cc1 (stereo not given) | -6.2% (inactive)
27 | Nc1ccc2cc(S(=O)(=O)O)cc(O)c2c1 | -0.407% (inactive)
28 | NC(CO)C(=O)NNCc1ccc(O)c(O)c1O (stereo not given) | 0.0783% (inactive)
29 | Cc1cc(NC(=O)C2=C(O)c3ccccc3S(=O)(=O)N2C)no1 | 0.241% (inactive)
30 | C[C@@H]1O[C@@H](O[C@@H]2[C@@H](O)[C@H](OCCc3ccc(O)c(O)c3)O[C@H](CO[C@@H]3O[C@H](CO)[C@@H](O)[C@H](O)[C@H]3O)[C@H]2OC(=O)/C=C/c2ccc(O)c(O)c2)[C@H](O)[C@H](O)[C@H]1O | 3.77% (inactive)
31 | CC(S)C(=O)NCC(=O)O (stereo not given) | 0.246% (inactive)
32 | CCn1ccc(NS(=O)(=O)c2ccc(N)cc2)nc1=O | -0.525% (inactive)
33 | COC(=O)CCCCCCCC(=O)OC | -0.152% (inactive)
34 | N[C@@H](CCC(=O)Nc1ccc([N+](=O)[O-])cc1)C(=O)O | -0.262% (inactive)
35 | C[C@@H](O)[C@H]1C(=O)N2C(C(=O)O)=C(SCCN=CN)C[C@H]12 | -3.46% (inactive)
36 | C=C(C)C(=O)OCC(C)(C)COC(=O)C(=C)C | -1.92% (inactive)
37 | Nc1ccc([N+](=O)[O-])c(N)c1 | -0.252% (inactive)
38 | CNS(=O)(=O)CCc1ccc2[nH]cc(C3CCN(C)CC3)c2c1 | 0.437% (inactive)
39 | OCCC(F)(F)C(F)(F)C(F)(F)C(F)(F)C(F)(F)C(F)(F)C(F)(F)C(F)(F)F | 3.4% (inactive)
40 | CC(C)(C)c1nnc(NS(=O)(=O)c2ccc(N)cc2)s1 | 0.805% (inactive)

Reference: PubChem BioAssay (Tox21)
